BoNT A protease: BoNT A light chain protease inhibition; inhibition, % at 10 µM; multiplex microsphere protease substrate cleavage, flow cytometry; AID 588499; 360,000 tested, 0.17% active; also: plate controls were buffer without enzyme for full effect and enzyme alone for no effect
BoNT-F LC inh: blocks Botulinum neurotoxin F light chain protease | Multiplex microsphere protease cleavage assay, flow cytometry | inhibition, % at 10 µM | 360,000 tested, 0.22% active; in the data active = inhibition above about 35%, passing the limit was not always enough; inconclusive = no clear call, values can overlap the other calls; also: plate controls were buffer without enzyme for full effect and enzyme alone for no effect
SARS 3CLpro inh: SARS-CoV 3CLpro protease inhibition | P0C6X7 | recombinant SARS-CoV 3CLpro, quenched FRET peptide cleavage | inhibition, % at 6 µM | 290,000 tested, 0.14% active | AID 1706; in the data active = inhibition above about 12%
VHR inh abs: blocks human VHR1 dual specificity phosphatase | P51452 | recombinant VHR phosphatase, pNPP absorbance | inhibition, % at 13.3 µM | 290,000 tested, 0.52% active | AID 1654; in the data active = inhibition above about 50%
Target sequence (P51452 whole entry, looked up): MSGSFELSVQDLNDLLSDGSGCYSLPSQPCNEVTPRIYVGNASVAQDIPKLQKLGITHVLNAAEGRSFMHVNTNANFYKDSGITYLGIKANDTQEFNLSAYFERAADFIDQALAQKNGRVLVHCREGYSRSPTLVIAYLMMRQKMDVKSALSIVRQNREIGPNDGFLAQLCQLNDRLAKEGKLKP
Anthrax LF prot: blocks Bacillus anthracis lethal factor protease. P15917. multiplex microsphere protease cleavage assay, LF. inhibition, % at 10 µM. 360,000 tested, 0.12% active; also: plate controls were buffer without enzyme for full effect and enzyme alone for no effect
Autofluor counter: flagged as autofluorescent in microsphere protease counterscreen; fluorescence intensity (no concentration beside the values); 360,000 tested, 3.1% active; compound autofluorescence counterscreen, microsphere flow cytometry; active compounds read high; AID 624483; in the data active = fluorescence intensity above about 16000; inconclusive = no clear call, values can overlap the other calls
The depositor's hits bear a star; ? = inconclusive; . = no result given. An excerpt weighted towards active compounds, which were near 3.9% of everything screened. Rule as the data show it, unless noted: active = inhibition above about 30%; inconclusive = no clear call, values can overlap the other calls; inactive = below that.

SMILES | BoNT A protease | BoNT-F LC inh | SARS 3CLpro inh | VHR inh abs | Anthrax LF prot | Autofluor counter
COc1ccc(C2(C(=O)Nc3nncs3)CCCC2)cc1 | 1 | 1 | 0 | -12 | -2 | 22722*
CCOC(=O)c1nnn(-c2nonc2N)c1CN1CCc2ccccc2C1 | 5 | 4 | 1 | 3 | -14 | 20264*
Cc1[nH]c2ccccc2c1Cc1nnc(SCC(=O)NCc2ccco2)o1 | -1 | -8 | -1 | 24 | -8 | 5439
Cc1ccc(C(=O)NCCc2ccc(F)cc2)s1 | 1 | 3 | 1 | -2 | -1 | 3464
COc1ccc(C(=O)N(CN2CCCC2=O)c2nccs2)cc1OC | -1 | -4 | 0 | 36 | -17 | ?
CSc1ncccc1C(=O)OCC(=O)N(C)Cc1ccc(C)cc1 | 0 | 2 | . | . | -1 | 3975
CCN1CCN(C(=S)c2ccc(Cl)cc2)CC1 | 0 | 4 | -5 | 50* | 0 | 3939
Cc1ccc(C2CC2C(=O)NNC(=S)Nc2cccc(C)c2)cc1 (stereo not drawn) | -1 | 0 | 4 | 27 | 8 | 9946
COc1cccc(S(=O)(=O)Nc2ccc(C(=O)N3CCN(C(=O)c4ccco4)CC3)cc2)c1 | 5 | 5 | -4 | 22 | -9 | 18332*
COc1cc(/C=N/NC(=O)c2nnn(-c3nonc3N)c2C)ccc1OCc1ccc(Cl)cc1 | 0 | -3 | . | . | -1 | 3391
CCn1c(CCNC(=O)c2ccc(OC)cc2)nnc1SCC(=O)Nc1ccccc1F | 0 | -6 | -5 | 6 | -3 | 3233
Cc1ccc(NC(=O)CCn2c(=O)[nH]c3ccsc3c2=O)cc1 | . | . | 1 | -11 | . | .
S=C(Cc1ccccc1)Nc1ccccc1 | 0 | -7 | . | . | -6 | 3339
COc1ccc(-c2ccc(CO)o2)cc1N | 0 | -6 | -1 | 11 | -5 | 4147
O=C(Cn1cnc2ccccc2c1=O)NCCC(=O)Nc1ccc(F)cc1 | -2 | -2 | 1 | 6 | 2 | 3797
COc1ccc(N(CC(=O)Nc2ccc(C)cn2)S(=O)(=O)c2c(C)noc2C)cc1 | -3 | -6 | 3 | 22 | -2 | 17199*
COc1ccc(-c2ccc(=O)n(CC(=O)NCC3COCCO3)n2)cc1 (stereo not drawn) | 1 | -3 | . | . | 3 | 5346
Oc1ccccc1C(=S)N1CCCCCC1 | 2 | 1 | -5 | 4 | -8 | 19817*
Fc1ccc(-n2c(-c3ccc4ccccc4n3)n[nH]c2=S)cc1 | 0 | 0 | 7 | 26 | 0 | 4344
COc1ccccc1NC(=O)c1cccnc1 | 0 | -14 | -1 | 21 | -5 | 3025
COc1cc(C(=O)OCC(C)=O)ccc1OCc1c(C)noc1C | 0 | 2 | 2 | 18 | -3 | 4002
COc1ccc(NC(=O)CSc2nnc(-c3ccccn3)n2N)cc1 | 34* | 35* | 7 | 1 | -24 | 9304
O=C(CCN1C(=O)c2ccccc2C1=O)NCCC1=CCCCC1 | 8 | 8 | 1 | 12 | -16 | 20662*
CCOC(=O)Cc1csc(NC(=O)CSc2nc(N)c3c(C)c(C)sc3n2)n1 | 0 | -31 | 0 | 50* | -2 | 3965
O=Cc1c(NCCN2CCCC2)c2ccccc2[nH]c1=O | -3 | -23 | 4 | 5 | 2 | 4494
SMILES | BoNT A protease | BoNT-F LC inh | SARS 3CLpro inh | VHR inh abs | Anthrax LF prot | Autofluor counter
CCn1c(SCc2nc3ccccc3[nH]2)nnc1-c1cccs1 | ? | 10 | -6 | 5 | -2 | 21099*
CCOC(=O)c1c(NC(=O)CN2CCCCC2)sc(CN(C)C)c1-c1ccccc1 | -2 | 0 | 2 | 29 | -6 | 3268
COc1ccc(C(=O)COC(=O)CCN=C2NS(=O)(=O)c3ccccc32)cc1OC | 0 | 0 | -2 | 14 | -2 | 20801*
O=C(Nc1cccc(Br)c1)c1ccc2nc(N3C(=O)CCC3=O)sc2c1 | 0 | -8 | 0 | 31 | -6 | 5778
CS(=O)(=O)N1CCc2cc(C(=O)N3CCN(c4cccc(Cl)c4)CC3)ccc21 | 0 | -4 | -2 | 18 | -2 | 5652
O=C(Nc1nnc(-c2ccccc2Cl)o1)c1ccco1 | 0 | 9 | 0 | 2 | -1 | 9730
COc1ccc(NC(=O)N2CCN(S(=O)(=O)c3ccc(F)cc3)CC2)c(OC)c1 | -2 | 2 | 2 | 4 | 1 | 4735
COc1ccc(C2=NOC(C(=O)N3CCCCCC3)C2)cc1OC (stereo not drawn) | 0 | -7 | -2 | 29 | -4 | 11367
C[C@H](NC(=O)OC(C)(C)C)C(=O)NCC1CCC(C(=O)N[C@@H](Cc2ccccc2)C(=O)O)CC1 (stereo partly drawn) | -1 | ? | 7 | 14 | -4 | 3960
O=C1CC(CCC(=O)NC2CC2)c2ccccc2N1 (stereo not drawn) | 1 | 2 | -2 | 8 | 0 | 20432*
CCCOc1cccc(-c2cc(C(=O)NNC(=S)NCC)c3ccccc3n2)c1 | -3 | -4 | 0 | 11 | -3 | 24056*
c1ccc(Cc2nnc3sc(-c4cccnc4)nn23)cc1 | -1 | -5 | -4 | -6 | -6 | 16689*
CCN(CC)CCN(Cc1cc2cc3c(cc2[nH]c1=O)OCCO3)C(=O)NC1CCCCC1 | 0 | -6 | -3 | -4 | 2 | 4951
COc1ccc(NC(=O)CN(c2ccc(C)cc2)S(=O)(=O)c2c(C)nn(C)c2C)cc1OC | 0 | 2 | -2 | 10 | -4 | 22939*
O=C(NCCCN1CCCC1=O)c1cc(COc2ccc(F)cc2F)on1 | -2 | -7 | 1 | 12 | -3 | 6100
O=C(Oc1c(CN2CCOCC2)cc(Cl)c2cccnc12)c1ccccc1Cl | -3 | -1 | 2 | 13 | -1 | 4442
Cc1onc(-c2ccccc2)c1C(=O)N1CCN(Cc2ccccc2)CC1 | 0 | 1 | -4 | 10 | 0 | 5483
CCOC(=O)CSC1=C(C#N)C(c2ccco2)C(C(=O)Nc2cccc(C(F)(F)F)c2)=C(C)N1 (stereo not drawn) | -6 | -8 | 4 | 3 | -1 | 25424*
O=C(Oc1c(Cl)cc(Cl)c2ccccc12)N1CCCC1 | 0 | 2 | 1 | 5 | -4 | 22642*
O=C(CN1CCN(c2ccccc2O)CC1)Nc1ccnn1C1CCCC1 | 1 | -3 | . | . | 2 | 3150
CCn1c(=O)c(C(=O)Nc2ccccc2C)c(O)c2ccccc21 | ? | 6 | 1 | 31 | 1 | 22484*
COC(=O)c1ccc(CSc2nnc(NC(C)C)s2)o1 | -1 | -4 | 6 | 19 | -8 | 3942
CCN(CC(=O)NCc1ccncc1)S(=O)(=O)c1ccccc1 | 2 | -4 | -9 | 30 | -7 | 3704
COc1ccc(S(=O)(=O)NCc2ccc(C(=O)O)cc2)cc1 | 0 | 1 | 4 | 18 | 0 | 20146*
COC(=O)c1ccc(COc2nc(C)cc(C)c2C#N)o1 | 0 | 4 | 3 | 16 | -2 | 9660
O=c1cc(N2CCN(c3ccccc3)CC2)[nH]c(=O)n1-c1ccccc1Cl | -4 | -6 | -5 | 15 | -2 | 21259*
Cc1ccc(-c2nc(CCN3C(=O)c4ccccc4C3=O)cs2)cc1 | ? | -4 | -2 | 25 | -5 | 23490*
COc1cc(NC(=O)c2cc3nc(C4CC4)cc(C(F)(F)F)n3n2)c(OC)cc1Cl | -4 | -3 | 5 | 35 | -3 | 24788*
